Measured values published in PubChem BioAssay.
For some of these results: Measured potencies and affinities stand elsewhere. Active and inactive are the calls of the source. Unless noted, no stated cut-off is given here; in the data, active means parasite load remaining mostly below about 12% (no sharp cut-off); inactive means mostly above about 10%. Peptide text beside a SMILES is read from it.

What was measured:
[1] = polyglutamine-triggered caspase-3 activation inhibitors, cell-based (AID 1583); details: polyglutamine-induced caspase-3 activation, cell assay; stronger effect = higher value;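 tested at 10 µM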
[2] = suppressors of polyQ aggregation in yeast, 75Q-TubU reporter (AID 1593); details: Yeast 75Q polyglutamine aggregation reporter
[3] = rescue of polyQ-huntingtin neuronal dysfunction in worms, whole organism, C. elegans mechanosensory neurons, N-terminal huntingtin (AID 1599); details: touch response, stronger effect = higher value
[4] = inhibitors of mitochondrial cytochrome c release, biochemical, purified mitochondria (AID 1603); details: stronger effect = lower value;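 further: mouse liver mitochondria challenged with calcium chloride; signal normalized to the plate average as 100%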
[5] = inhibitors of polyQ protein aggregation (AID 1604); details: polyglutamine-induced protein aggregation inhibition assay; stronger effect = higher value; tested at 2.5 µM
[6] = enhancers of glutamate uptake in motor neurons, MN-1 cell line (AID 1612); details: MN-1 motor neuron cells, stronger effect = higher value;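 further: tested at 1 µM final; 0% = mean of DMSO vehicle wells on each plate; positive means more glutamate uptake than control and negative means less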
[7] = reducers of polyQ inclusions in PC12 cells, cell-based, NGF-treated PC12, GFPQ80 (AID 1614); details: PC12 NGF-treated GFP-polyQ80 inclusion reduction;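 further: lower means fewer inclusions and 0 means no inclusions at all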
[8] = suppressors of polyglutamine aggregation in yeast, 75Q-TubH (AID 1616); details: S. cerevisiae 75Q-TubH polyglutamine aggregation suppression; stronger effect = higher value
[9] = liver-stage malaria parasite growth inhibition, primary screen, cell-based, HepG2, luciferase luminescence, HepG2 viability (AID 624349);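 further: 100% = mean of DMSO negative control wells on the same plate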; details: P. berghei liver stage in HepG2, luciferase luminescence, concentration not given here; parasite load remaining: stronger effect = lower value; viability: measured here: HepG2 viability without parasites
[10] = circadian clock period modulators, cell-based, LOPAC library, luminescence reporter (AID 2774; call rule not given here;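 further: values are relative to mean of DMSO wells on each plate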); details: circadian reporter cells, at 7 µM, actives lie on both sides

Row | Structure (SMILES) | inhibition [1] | score [2] | rescue above control [3] | cytochrome c release ratio [4] | inhibition of aggregation [5] | glutamate uptake change [6] | inclusion score [7] | aggregation suppression score [8] | parasite load remaining [9] | viability [9] | period change [10]
1 | CC(=O)C1CCC2C3CC=C4CC(OS(=O)(=O)O)CC[C@]4(C)C3CC[C@]12C (some centres not stated) | -1.98% | 0.85 | 6.71 | 1.34 | 37.2% | 48.1% | 2 | 0.286 | – | – | –
2 | O=C(Cc1cccs1)NC1C(=O)N2C(C(=O)[O-])=C(C[n+]3ccccc3)CSC12 (configuration not stated) | 35.1% | 1.38 | -1.43 | 1.22 | 59% | -13.7% | 2 | 1.45 | 179% (inactive) | 74.4% | –
3 | CC12CCC(CC1=O)C2(C)C (configuration not stated) | 15.1% | 1.08 | 1.05 | 1.24 | 43.2% | 5.12% | 2 | 1.49 | – | – | –
4 | C[C@@H]1OC(Oc2c(-c3ccc(O)c(O)c3)oc3cc(O)cc(O)c3c2=O)[C@H](O)[C@H](O)[C@H]1O (some centres not stated) | -5.21% | 1.19 | 16.2 | 0.64 | 72.2% | -4.44% | 2 | 1.5 | – | – | –
5 | OCc1cc2c(cn1)[nH]c1ccccc12 | 15.8% | 0.82 | 10.8 | 0.58 | -1.27% | 17.8% | 2 | 1.28 | – | – | –
6 | NCCCCC(N)C(=O)NCC(=O)NC(Cc1cnc[nH]1)C(=O)NC(CCCCN)C(=O)O (configuration not stated) (H-KGHK-OH; configuration not given here) | -1.51% | 2.04 | 2.83 | 0.86 | 36% | 18.4% | 2 | 1.42 | – | – | –
7 | C1CCN2C[C@@H]3CC(CN4CCCC[C@@H]34)[C@H]2C1 | 16.2% | 1.32 | -2.17 | 1.45 | 72.7% | -9.72% | 2 | 1.48 | – | – | –
8 | CC1(C)O[C@@H]2C[C@H]3C4C[C@H](F)C5=CC(=O)C=CC5(C)[C@@]4(F)[C@@H](O)C[C@]3(C)[C@]2(C(=O)CO)O1 (some centres not stated) | -27.2% | 1.29 | -9.42 | 0.94 | 61.1% | 15.9% | 2 | 1.43 | – | – | –
9 | C[C@]12CCC3c4ccc(OC(=O)CCC(=O)O)cc4CCC3C1CCC2=O (some centres not stated) | 21.8% | 1.66 | 8.92 | 0.83 | 33.3% | -14.3% | 2 | 0.711 | – | – | –
10 | CCC[C@@H]1C[C@@H](C(=O)NC(C(C)Cl)C2O[C@H](SC)[C@H](O)[C@@H](O)[C@H]2O)N(C)C1 (some centres not stated) | 0.38% | 1.1 | -7.48 | 1.11 | 60.6% | -13% | 2 | 1.42 | – | – | –
11 | NC[C@@H]1O[C@H](OC2[C@@H](O)[C@H](O[C@@H]3[C@H](N)[C@@H](O)C[C@H](N)[C@H]3O[C@H]3O[C@H](CO)[C@@H](O)[C@H](O)[C@H]3N)O[C@@H]2CO)[C@H](N)[C@@H](O)[C@@H]1O (some centres not stated) | 25.1% | 0.88 | -2.53 | 1.33 | 16.8% | 21.4% | 2 | 0.564 | – | – | –
12 | NC[C@@H]1O[C@H](O[C@@H]2[C@@H](CO)OC(O[C@@H]3[C@@H](O)[C@H](N)C[C@H](N)[C@H]3OC3O[C@H](CO)[C@@H](O)[C@H](O)[C@H]3N)[C@@H]2O)[C@H](N)[C@@H](O)[C@@H]1O (some centres not stated) | -9.63% | 1.53 | 1.69 | 1.36 | 42.9% | -14.4% | 2 | 1.65 | – | – | –
13 | CC(=O)CCC1C2=NC(=C\C3=NC(=C(/C)C4=NC(C)(C5[N-]/C(=C\2C)C(C)(CCC(=O)NCC(C)OP(=O)(O)O[C@@H]2[C@@H](CO)OC(n6cnc7cc(C)c(C)cc76)[C@@H]2O)C5CC(N)=O)C(C)(CC(N)=O)C4CCC(N)=O)/C(C)(CC(N)=O)C3CCC(N)=O)/C1(C)C.[CH2-][C@H]1OC(n2cnc3c(N)ncnc32)[C@H](O)[C@@H]1O.[Co+2] (some centres not stated) | 55.6% | 1.56 | 0.82 | 0.56 | 44.4% | 14.2% | – | 1.42 | – | – | –
14 | COc1ccc2c(c1OC)C(=O)O[C@H]2[C@@H]1c2ccccc2CCN1C | 69.2% | 1.08 | -8.02 | 0.71 | 72.2% | -0.43% | 2 | 19 | – | – | –
15 | CCN(CCCc1ccccc1)CCCc1ccccc1 (tested in a mixture with another compound) | 13.3% | 1.17 | -6.75 | 0.86 | 31.7% | 20.1% | 2 | 1.65 | – | – | –
16 | CCC(=O)O[C@@H](O[P@](=O)(CCCCc1ccccc1)CC(=O)N1C[C@H](C2CCCCC2)C[C@H]1C(=O)O)C(C)C | 5.65% | 0.97 | 2.83 | 0.8 | 47.1% | 4.48% | 2 | 0.527 | – | – | –
17 | O=c1cc(-c2ccccc2)oc2cc(O)c(O)cc12 | 18.9% | 1.42 | 7.3 | 1.21 | 41% | 11% | 2 | 0.852 | – | – | –
18 | OCCS | 26.7% | 1.26 | -1.67 | 1.18 | 29.4% | 5.07% | 2 | 1.5 | – | – | –
19 | Nc1ncnc2c1ncn2C1OC(CO)[C@H](O)C1O (some centres not stated) | -97.3% | 1.18 | -9.49 | 1.64 | 80.6% | 3.91% | 2 | 1.96 | – | – | –
20 | COc1ccc(CCC(=O)c2c(O)cc(O[C@@H]3O[C@H](CO)C(O)[C@H](O)C3O[C@@H]3O[C@@H](C)[C@H](O)[C@@H](O)[C@H]3O)cc2O)cc1O (some centres not stated) | 18.6% | 1.15 | -2.46 | 1.1 | 77.8% | -15.4% | 2 | 1.25 | 146% (inactive) | 70.8% | –
21 | Cc1cc(Nc2ccccc2C(=O)O)ccc1Cl | -21.2% | -0.11 | -9.28 | 4.31 | 77.8% | -15.3% | 1 | -0.491 | – | – | –
22 | NCCNC(=O)c1ccc(Cl)cc1 | -45.7% | 1.23 | -2.85 | 1.14 | 66.7% | 11.9% | 2 | 1.48 | – | – | 0.02 h (inactive)
23 | CCC(=O)c1ccc2c(c1)N(CC(C)N(C)C)c1ccccc1S2 (configuration not stated) | -29.2% | 1.17 | 1.64 | 1.13 | 69.7% | -2.12% | – | 1.33 | – | – | –
